The supplement of paper PMC6555819

Experiments:
Experiment in all cases: PBM binding z-score (relative to random genomic background probes); higher = stronger binding; sequences stand for … in GC…GCGATTGACAGCGTAGAATGAAGG
[1] = tested on: FXR:RXRa (NR concentration 270 nM, RXRa partner concentration 90 nM)
In short: (§1)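 The probes on custom Agilent 4×180K protein-binding microarrays were double-stranded, with 34-nt variable regions bearing direct-repeat seeds, single-nucleotide variants, half-site ablations and random human genomic background sequences. Incubation lasted 1 h with ligand-free nuclear receptor dimers in PBS pH 7.4, 2% milk, 0.02% Triton X-100, 1 mM DTT, 0.2 mg/mL BSA and 0.4 mg/ml salmon testes DNA. Antibodies against each partner (one per run) detected bound dimers, and fluorescence scans were regression-normalized. Binding z-scores take the random background probes as reference.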

[2] = tested on: LXRa:RXRa (NR concentration 270 nM, RXRa partner concentration 90 nM)
In short: as §1

[3] = tested on: LXRa homodimer (NR concentration 270 nM)
In short: as §1

[4] = tested on: LXRb:RXRa (NR concentration 270 nM, RXRa partner concentration 90 nM)
In short: as §1

[5] = tested on: LXRb homodimer (NR concentration 270 nM)
In short: as §1

[6] = tested on: PPARa:RXRa (NR concentration 270 nM, RXRa partner concentration 90 nM)
In short: as §1

[7] = tested on: PPARg:RXRa (NR concentration 180 nM, RXRa partner concentration 90 nM)
In short: as §1

[8] = tested on: PPARg:RXRa 270nM:90nM, anti-RXR (NR concentration 270 nM, RXRa partner concentration 90 nM)
In short: as §1

[9] = tested on: PPARg:RXRa 30nM:10nM, anti-RXR (NR concentration 30 nM, RXRa partner concentration 10 nM)
In short: as §1

[10] = tested on: PPARg:RXRa 90nM:30nM, anti-RXR (NR concentration 90 nM, RXRa partner concentration 30 nM)
In short: as §1

Row | Sequence | PBM binding z-score [1] | PBM binding z-score [2] | PBM binding z-score [3] | PBM binding z-score [4] | PBM binding z-score [5] | PBM binding z-score [6] | PBM binding z-score [7] | PBM binding z-score [8] | PBM binding z-score [9] | PBM binding z-score [10]
1 | AGAATGAGGTGACCAAAGATCAGGGAAACGCTTG | 0.916 | 0.957 | -0.26 | 0.478 | -0.291 | 2.24 | 2.48 | 2.2 | 0.478 | 1.46
2 | CTCGAAAGGTCGTGCTGAGGTGAGTATACCAAAC | 4.89 | 3.82 | 0.000478 | 3.31 | -0.153 | 4.82 | 2.58 | 3.85 | 1.23 | 2.67
3 | ATCTCTAGGTAACCAAGTTCCGTGAATGCCGAAC | -0.0612 | 0.165 | 0.165 | 0.157 | 0.617 | 0.45 | 0.308 | 0.331 | -0.073 | 0.181
4 | CCTAGTTGGTAAGGAGGTCACACACCGGATATGA | 3.14 | 3.17 | 1.87 | 3.13 | 0.74 | 4.19 | 3.16 | 3.39 | 1.34 | 2.68
5 | GGAACGAGGGCAAAGTTGATAGAATCTGTCGACG | 1.44 | 1.1 | -0.584 | 1.01 | -0.45 | 4.17 | 6.84 | 7.15 | 6.22 | 7.35
6 | AGTCAAAGTTCAGGTCGAGGTAACGTAAAGCACG | 4.82 | 4.08 | 1.87 | 2.47 | 0.819 | 3.6 | 4.74 | 4.74 | 2.07 | 3.97
7 | CGTCCAAGGTCAGCAGGTCAGTGTAAGCGACGTG | 5.5 | 4.05 | 0.506 | 3.05 | -0.03 | 4.91 | 4.14 | 4.68 | 1.12 | 3.01
8 | CCTACTGGGCCATTCAGAGGTCATTAATCATATG | 2.24 | 3.76 | 5.48 | 3.81 | 0.468 | 3.74 | 1.99 | 2.79 | 0.44 | 2.02
9 | ATCGAAAGGTCGAGGTGTGTATAGAGAAAGGGAA | 3.92 | 3.39 | 0.47 | 2.82 | 0.483 | 4.43 | 2.6 | 3.16 | 1.2 | 2.19
10 | GGAACGAGGGCACTCGAGTTGATAGCATGGCGAT | 0.375 | 2.3 | -0.535 | -0.145 | -0.549 | 1.4 | 1.27 | 0.984 | -0.139 | 0.362
11 | GCGACTGGGGCCTCAGCAGGTTACCATAACTTAA | -0.561 | -0.698 | -0.704 | -0.145 | -1.25 | -0.221 | -0.306 | -0.849 | -0.842 | -0.966
12 | GCAGACAGGTGAAACGCAGGTAACTCATGGTGGC | -0.174 | -0.103 | -0.708 | -0.224 | -1.24 | 0.901 | 0.886 | 0.443 | -0.0913 | 0.0978
13 | CGAACTAGGTCCTCCAGGACAGTGAATACATTGA | -0.16 | -0.319 | -0.274 | -0.492 | -0.593 | 0.0563 | 0.755 | 0.537 | -0.117 | 0.278
14 | TCTTGTAGATTAAGCAGGTTAAGAAAGCCTGAGT | 0.514 | 0.349 | -0.181 | 0.403 | -0.31 | 0.868 | -0.488 | 1.37 | 2.84 | 2.08
15 | CCTTACGGGTCACCGACAGGTTATAGCATTTGGA | 6.22 | 4.88 | 0.46 | 3.96 | -0.223 | 5.69 | 6.3 | 5.64 | 2.16 | 4.6
16 | TCTTGTAGATCAATAGAGGATAAGAAAGTGCGCT | 0.574 | 0.33 | -0.0873 | -0.13 | -0.142 | 0.415 | 0.389 | 1.46 | 2.75 | 2.25
17 | CATACAGGGTCACCTAGGCCAGAGTAGGGACGGC | 6.41 | 4.26 | 0.036 | 3.35 | 0.688 | 5.64 | 6.1 | 5.1 | 2.1 | 3.77
18 | CATACAGGGTCAGCTACGCCAGAGTAGGGACGGC | 4.39 | 3.1 | 0.0565 | 2.3 | 0.562 | 4.28 | 3.26 | 3.22 | 0.875 | 2.03
19 | CGTCCAAGTTCAAGGTCAGTGAAAGAGACTCGAA | 4.93 | 4.22 | 1.93 | 3.18 | 0.857 | 4.02 | 2.06 | 2.5 | 0.198 | 1.24
20 | ATCCAAAGGTCGACGAGGTGAGTATACACCGTTT | 5.35 | 3.7 | 0.198 | 3.13 | 0.235 | 4.5 | 4.29 | 4.16 | 1.4 | 3.03
21 | CCTGCTAGGTCAATGGTCAGCTACAGCAGCTCGC | 3.03 | 2.08 | -0.0038 | 1.55 | -0.217 | 2.98 | 4.03 | 5.1 | 2.52 | 4.92
22 | CGTCCATGGTCATAGGAGGTCAGTGAAGACAGAT | 1.81 | 3.6 | 1.31 | 2.3 | -0.0706 | 2.59 | 0.994 | 1.19 | -0.128 | 0.421
23 | TCTGGTAGATCAACAGGAGGTTAAGAAAGATCGA | 0.3 | 1.04 | 0.187 | 0.782 | -0.582 | 1.24 | -0.00962 | 1.19 | 2.17 | 1.82
24 | ATCGAAAGCTCGAAGGTGAGTATACCCACCCGAA | -0.601 | -0.626 | -0.677 | -0.458 | -0.832 | -0.531 | 0.476 | -0.226 | -0.209 | -0.372
